HCV inh – HCV inhibition; Potency, µM (doses to about 41.8 µM), inactives show at the highest dose activity change, negative = inhibition, most hits filed as inhibitors; 3.4% of 340,000 active; AID 651820; Huh7.5.1 HCVcc-Cre infection, luciferase reporter, 44 h; also: potency is read from the fitted curve at half-maximal effect
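1,000 cells/well; 4 h culture; + compound; + HCVcc-Cre (~0.5 moi); 44 h; luciferase substrate, RT 15 min; read 15 sec.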
HCMV inh – blocks human cytomegalovirus replication; HFF cells, HCMV-luciferase reporter, 72 h; active compounds read low; activity change, negative = inhibition, % at 57.5 µM; 4.5% of 410,000 active; AID 1259415; in the data active = activity change below about -60%; inconclusive = no clear call, values can overlap the other calls; inactive = above about -39%
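Two compound doses tested in HFFs infected with HCMV-luciferase, MOI 1 PFU/cell, 72 h at 37C. Lysate luminescence read with OneGlo; data normalized against buffer-only and 10uM Salinomycin inhibitor controls.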
Sm TGR inh – S. mansoni TGR enzyme inhibition; Q962Y6; Potency, µM (highest dose often 114 µM), for the others: at the top dose activity change, negative = inhibition, hits mostly inhibitors; purified TGR, DTNB reduction, TNB absorbance 405 nm; 3% of 360,000 active; also: potency is read from the fitted curve at half-maximal effect; nearly all actives have a fitted effect of over 60% in size
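First, TGR (20 nM dispensed) and NADPH were mixed with compound. Second, a 15 min room-temperature incubation followed. Third, further NADPH and then DTNB were added to start the reaction. Finally, TNB absorbance was monitored kinetically.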
Vaccinia Venus – inhibitors of vaccinia virus (Venus reporter); 0.46% of 330,000 active; AID 720580; Potency, µM (titrated, usually from 36.5 µM), for the others: top-dose activity change, negative = inhibition, most hits filed as inhibitors; Vaccinia virus Venus reporter expression, fluorescence; calls by dose curve; tested in A549 cells; also: potency is read from the fitted curve at half-maximal effect; nearly all actives have a fitted effect of over 30% in size
FMDV inh – foot and mouth disease virus antiviral activity; Potency, µM (series often up to 57.9 µM), for inactives: top-dose activity change, negative = inhibition, most hits filed as inhibitors; FMDV antiviral cell-based qHTS; 1.2% of 410,000 active; AID 1159524; calls by dose curve; tested in HEK293T cells; also: read-out not given here; potency is read from the fitted curve at half-maximal effect; nearly all actives have a fitted effect of over 45% in size
Vaccinia mCherry – inhibitors of vaccinia virus infection (mCherry reporter signal); Vaccinia virus mCherry reporter infection, fluorescence; AID 720579; 0.63% of 310,000 active; Potency, µM (titrated, usually from 36.5 µM), for the others: at the top dose activity change, negative = inhibition, most hits filed as inhibitors; calls by dose curve; tested in A549 cells; also: potency is read from the fitted curve at half-maximal effect; nearly all actives have a fitted effect of over 35% in size
* hit, by the source's call. Rows were chosen to be rich in hits. Some 9.3% of all compounds tested hit in one or more screens of this group. Unless noted, calls follow the shape of the dose curve; as a rule, active = well fitted curve in the direction sought with a large enough effect; inconclusive = small, poorly fitted or top-dose-only effect, or another doubt; inactive = no such curve, though single readings can be large; an effect the other way counts as inactive or inconclusive. % is scaled to controls: 0 for no effect and ±100 for the full control effect.

What do the screens show for `O=C(CCCn1c(=O)c2ccccc2n(CC(=O)Nc2cccc(Cl)c2)c1=O)NCc1ccc2c(c1)OCO2`?
HCMV inh: inconclusive; Sm TGR inh: 6%; Vaccinia Venus: 1%; FMDV inh: -8%; Vaccinia mCherry: -7%

How did CC1(C(=O)N/N=C/c2ccc([N+](=O)[O-])o2)CC1(Br)Br (stereo unspecified) do in these assays?
HCV inh: inconclusive; HCMV inh: -60*; Sm TGR inh: inconclusive; Vaccinia Venus: 6.3µM*; FMDV inh: -20%; Vaccinia mCherry: inconclusive

How did COc1cccc(NC(=O)Cn2c(CCC(=O)O)ccc2-c2cccs2)c1 do in these assays?
HCV inh: 11%; HCMV inh: -5; Sm TGR inh: -20%; Vaccinia Venus: -20%; FMDV inh: -5%; Vaccinia mCherry: -27%

How did CN(C)C(=O)c1cn(-c2ccccc2)nc1-c1cc2ccccc2o1 do in these assays?
HCV inh: inconclusive; HCMV inh: inconclusive; Sm TGR inh: 4%; Vaccinia Venus: -16%; FMDV inh: -13%; Vaccinia mCherry: inactive

How did CCCc1cc(C(=O)NC(C)C2CCCO2)cs1 (stereo unspecified) do in these assays?
HCV inh: 3%; HCMV inh: 11; Sm TGR inh: -33%; FMDV inh: 25%

Results for Cc1cc(C(=O)COc2cccc(-n3cnnn3)c2)c(C)n1-c1ccccc1 ?
HCV inh: 1µM*; HCMV inh: -7; Sm TGR inh: inconclusive; FMDV inh: inconclusive

Results for COc1ccc2c(=O)c3c(=O)n(Cc4ccccc4)c(C(C)C)nc3oc2c1 ?
HCV inh: -11%; HCMV inh: -30; Vaccinia Venus: -4%; FMDV inh: -18%; Vaccinia mCherry: -2%

What do the screens show for `CC(C)(C)c1ccc(-c2cn(-c3ccc(Br)cc3)c3[n+]2CCCS3)cc1`?
HCV inh: inconclusive; HCMV inh: -98*; Sm TGR inh: 3%; Vaccinia Venus: -6%; FMDV inh: inconclusive; Vaccinia mCherry: inactive

What do the screens show for `CCOc1ccccc1C1C(C#N)=C(N)Oc2cc(C)n(C)c(=O)c21` (stereo unspecified)?
HCV inh: 38%; HCMV inh: 21; Sm TGR inh: 40µM*; FMDV inh: 0%

Results for CCN(CC)C(=O)C(=O)c1cccn1-c1ccccc1C#N ?
HCV inh: 8%; HCMV inh: -1; Sm TGR inh: -1%; Vaccinia Venus: -15%; FMDV inh: 4%; Vaccinia mCherry: -20%

What do the screens show for `Cc1ccc(N(C)S(=O)(=O)c2cccc(C(=O)Nc3ccc(C)cn3)c2)cc1`?
HCV inh: inconclusive; HCMV inh: -23; Sm TGR inh: -1%; Vaccinia Venus: -23%; FMDV inh: 40µM*; Vaccinia mCherry: -26%

What do the screens show for `O=C(CSc1nnc(-c2ccco2)n1-c1ccccc1)NCC1CCCO1` (stereo unspecified)?
HCV inh: 2%; HCMV inh: -69*; Sm TGR inh: -5%; Vaccinia Venus: -12%; FMDV inh: -19%; Vaccinia mCherry: inactive

How did O=C(CN1C(=O)c2cccnc2C1=O)c1ccccc1 do in these assays?
HCV inh: -6%; HCMV inh: 0; Sm TGR inh: -10%; FMDV inh: 40%

Results for O=C1C2C3C=CC(CC3)C2C(=O)N1c1ccc2c(c1)OCO2 (stereo unspecified) ?
HCV inh: 13%; HCMV inh: -13; Sm TGR inh: -19%; Vaccinia Venus: 1%; FMDV inh: 0%

What do the screens show for `Cc1cc(C)c(S(=O)(=O)Nc2ccc3c4c(cccc24)CC3)c(C)c1`?
HCV inh: inconclusive; HCMV inh: -100*; Sm TGR inh: 9%; Vaccinia Venus: inconclusive; FMDV inh: 6%; Vaccinia mCherry: inconclusive

Results for CCO[C@H]1OC(C(=O)O)=C[C@@H](c2ccc3c(c2)OCO3)[C@@H]1CCCO ?
HCV inh: 2.5µM*; HCMV inh: -101*; Sm TGR inh: -9%; Vaccinia Venus: 1%; FMDV inh: -6%; Vaccinia mCherry: -12%

How did Cc1ccc(OCCOc2ccc(Cl)cc2Cl)c([N+](=O)[O-])n1 do in these assays?
HCV inh: inconclusive; HCMV inh: -2; Sm TGR inh: -10%; Vaccinia Venus: -12%; FMDV inh: -3%; Vaccinia mCherry: inactive

What do the screens show for `Cc1ccc(-n2nnnc2CCl)cc1`?
HCV inh: inconclusive; HCMV inh: 12; Sm TGR inh: 5.6µM*; Vaccinia Venus: -15%; FMDV inh: inconclusive; Vaccinia mCherry: -3%

What do the screens show for `COc1cccc(C(=O)NC2C(=O)N3C(C(=O)O)=C(COC(C)=O)CSC23)c1` (stereo unspecified)?
HCV inh: -2%; HCMV inh: -2; Sm TGR inh: 13µM*; FMDV inh: 4%

What do the screens show for `FC(F)(F)c1nc(N2CCCC2)ncc1-c1nnnn1-c1ccc(Cl)cc1`?
HCV inh: 10µM*; HCMV inh: -65*; Sm TGR inh: -28%; Vaccinia Venus: inconclusive; FMDV inh: inconclusive; Vaccinia mCherry: inconclusive

How did Cc1sc2nc(CN3CCOCC3)[nH]c(=O)c2c1-c1ccccc1 do in these assays?
HCV inh: 5%; HCMV inh: -28; Sm TGR inh: -5%; Vaccinia Venus: -8%; FMDV inh: -15%; Vaccinia mCherry: -1%

How did Cc1cc(O)c2c(c1O)C(=O)[C@]13C(=C2O)C(=O)[C@@H]2[C@@H](O)[C@H]1[C@@H]1[C@H](O)[C@H]3C(=O)C3=C(O)c4c(O)cc(C)c(O)c4C(=O)[C@]312 do in these assays?
HCV inh: 5µM*; Vaccinia Venus: inconclusive; FMDV inh: inconclusive; Vaccinia mCherry: inconclusive

How did O=[N+]([O-])c1cc2cccnc2c2ncccc12 do in these assays?
HCV inh: inconclusive; HCMV inh: -97*; Sm TGR inh: -11%; FMDV inh: -20%

Results for C=C1C(=O)[C@@]23C[C@H]4[C@@H]5[C@@]6(C)CCC[C@@]57[C@@H]2[C@@H](O)[C@@H]1C[C@H]3[C@H]7N4C6 ?
HCV inh: -45%; HCMV inh: -77*; Vaccinia Venus: inconclusive; FMDV inh: 25µM*; Vaccinia mCherry: inconclusive

Results for O=c1cc(-c2ccncc2)oc2c1ccc1ccccc12 ?
HCV inh: inconclusive; HCMV inh: -79*; Sm TGR inh: 2%; Vaccinia Venus: 4%; FMDV inh: -27%; Vaccinia mCherry: -12%

How did CC(=O)c1cccc(NS(=O)(=O)N2CCCCC2)c1 do in these assays?
HCV inh: -29%; HCMV inh: 16; Sm TGR inh: 0%; Vaccinia Venus: -8%; FMDV inh: 8%

Results for Cc1cc(C)n(-c2ncc3c(n2)N(CCO)CCOC3=O)n1 ?
HCV inh: 2%; HCMV inh: 13; Sm TGR inh: 4%; FMDV inh: -17%

How did COc1ccc(-n2nc(C(=O)c3cccs3)cc(-c3nc4ccccc4[nH]3)c2=N)cc1 do in these assays?
HCV inh: 11µM*; HCMV inh: 160; Sm TGR inh: -21%; FMDV inh: 6%

Results for CCc1c(C)nc2ncnn2c1NCCc1ccc(OC)c(OC)c1 ?
HCV inh: inconclusive; HCMV inh: -73*; Sm TGR inh: -7%; FMDV inh: inconclusive

Compound activity from PubChem.
